Compound activity: PubChem BioAssay, National Center for Advancing Translational Sciences (NCATS)
Only some compounds are listed: those with a hit (about 2.7% of all), similar ones and a draw of the others.
LDHA block: inhibitors of human lactate dehydrogenase A; purified LDHA, NADH/diaphorase-resazurin fluorescence; active compounds read low; P00338; activity change, % (values are at about 110 or 230 µM); 480,000 compounds, 0.15% hits; in the data active means activity change below about -30%; inconclusive means mostly about -25% to -30%
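LDH5 2 nM; NADH 0.06 mM, pyruvate 0.2 mM; 200 mM Tris pH 7.4, EDTA, Tween-20; 5 min RT. Detection: diaphorase 0.133 mg/mL + resazurin 37 µM, fluorescence ex540/em590 at 0 and 20 min; normalized to enzyme-free and DMSO wells.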
A549 tox: counter-screen for Nrf2 inhibitors: cytotoxicity in A549 cells; Potency, µM (doses to about 46 µM), actives largely listed as inhibitors; A549 ARE-Fluc cells, CellTiter-Fluor viability, 18-24 h; 390,000 compounds, 0.16% hits; AID 504648
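A549 ARE-Fluc cells in 5% FBS OPTI-MEM, 5000 cells/well, rested 2 h then exposed to compounds in concentration-response for 18-24 h at 37 °C. Viability by CellTiter-Fluor fluorescence (Ex 405/Em 525) after 30 min; luciferase luminescence (BugLite, 15 min, RT) read afterwards.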
12-LOX inh: blocks human arachidonate 12S-lipoxygenase | P18054 | purified 12hLO, xylenol orange hydroperoxide absorbance | Potency, µM (series often up to 108 µM), usual class: inhibitors | 580,000 compounds, 1.1% hits
Target sequence (P18054 whole entry, looked up): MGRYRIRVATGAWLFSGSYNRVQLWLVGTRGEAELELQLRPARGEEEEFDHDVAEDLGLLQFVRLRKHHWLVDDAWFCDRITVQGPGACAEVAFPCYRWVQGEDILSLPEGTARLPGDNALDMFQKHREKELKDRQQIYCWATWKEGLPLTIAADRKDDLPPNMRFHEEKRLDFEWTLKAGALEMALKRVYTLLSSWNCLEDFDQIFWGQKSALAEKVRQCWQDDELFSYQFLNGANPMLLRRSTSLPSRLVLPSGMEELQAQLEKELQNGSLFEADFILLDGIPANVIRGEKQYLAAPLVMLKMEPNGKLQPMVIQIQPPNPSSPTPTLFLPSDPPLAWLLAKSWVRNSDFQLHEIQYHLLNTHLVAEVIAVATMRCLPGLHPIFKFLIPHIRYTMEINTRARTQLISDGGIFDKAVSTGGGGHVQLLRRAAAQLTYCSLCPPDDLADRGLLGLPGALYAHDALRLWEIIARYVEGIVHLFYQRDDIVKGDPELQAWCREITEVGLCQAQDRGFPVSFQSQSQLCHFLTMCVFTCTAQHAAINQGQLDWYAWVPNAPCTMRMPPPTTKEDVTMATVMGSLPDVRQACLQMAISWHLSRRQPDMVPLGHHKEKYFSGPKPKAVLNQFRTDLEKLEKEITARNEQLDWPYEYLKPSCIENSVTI
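Hydroperoxide product was detected by ferrous iron/xylenol orange as the 573 to 405 nm absorbance ratio. Arachidonic acid at 40 uM (final) was turned over for 30 min at room temperature by 150 nM human 12hLO, pH 7.0 Hepes buffer, after 15 min compound preincubation.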
Nrf2 block: blocks Nrf2 signaling. A549 ARE-Fluc reporter, luciferase luminescence, 18-24 h. Potency, µM (doses to about 46 µM), usual class: inhibitors. 360,000 compounds, 2.1% hits. AID 504444; further: nearly all actives have a fitted effect of over 60% in size
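Nrf2 function is reported as luminescence of an ARE-controlled luciferase in A549 cells. Compounds were tested at several concentrations, and a CellTiter-Fluor read on the same wells flagged cytotoxicity.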
IDH1 R132H inh: blocks human mutant IDH1 R132H enzyme; Potency, µM (series often up to 76.6 µM), actives largely listed as inhibitors; IDH1-R132H enzyme, NADPH consumption, diaphorase/resazurin fluorescence; 390,000 compounds, 0.093% hits; O75874; AID 602179; further: nearly all actives have a fitted effect of over 65% in size
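IDH1-R132H (0.5 ug/mL) preincubated 30 min with compound, then NADPH (0.016 mM) and alpha-KG (2 mM) added; 80 min at RT, pH 7.5. Remaining NADPH coupled via diaphorase/resazurin to fluorescence (540/590 nm); concentration-response curves normalized to no-enzyme control.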
Nrf2 ARE act: activators of Nrf2 (ARE) signaling | AREc32 ARE-luciferase reporter (MCF7-derived line), luminescence, 24 h | Potency, µM (top dose mostly 46.1 µM), actives largely listed as activators | 410,000 compounds, 0.31% hits | AID 624171; further: nearly all actives have a fitted effect of over 65% in size
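ARE activation measured as luciferase luminescence (Steady-Glo, 30 min RT) in AREc32_Fluc cells after 24 hr compound exposure at 37 deg C, 5% CO2; cells seeded overnight at 1000/well in OPTI-MEM, 5% FBS.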
Large screens that a line does not name were inactive; ! = repeats disagree. Unless noted, the call rests on the fitted dose curve; in most records, active means well fitted curve in the direction sought with a large enough effect; inconclusive means small, poorly fitted or top-dose-only effect, or another doubt; inactive means no such curve, though single readings can be large; an effect the other way counts as inactive or inconclusive.

O=C(Nc1ccc(Cl)cc1)C1CCN(c2cnc3ccccc3n2)CC1	12-LOX inh inconclusive (no result: A549 tox, Nrf2 block, IDH1 R132H inh, Nrf2 ARE act)
N#Cc1ccc(N2CCC(C(=O)Nc3cn[nH]c3)CC2)nc1	none (no result: A549 tox, Nrf2 block, IDH1 R132H inh, Nrf2 ARE act)
CCOC(=O)CCCC(=O)Nc1ncnc2c1C(c1ccccc1)c1c(ccc3ccccc13)O2 (stereo not drawn)	A549 tox inconclusive, Nrf2 block inconclusive (no result: IDH1 R132H inh)
Cc1ccc(-c2cc(C(=O)Nc3ccc(F)cc3)c3ccccc3n2)o1	12-LOX inh 3.16µM (no result: A549 tox, Nrf2 block, IDH1 R132H inh, Nrf2 ARE act)
O=C(c1cc(COc2ccc3ncccc3c2)on1)N1CCCC(O)C1 (stereo not drawn)	Nrf2 block inconclusive
CCC(=O)N1N=C(c2c(-c3ccccc3)c3cc(Cl)ccc3n(C)c2=O)CC1c1ccco1 (stereo not drawn)	12-LOX inh inconclusive (no result: A549 tox, Nrf2 block, IDH1 R132H inh, Nrf2 ARE act)
COc1ccc(Cc2[nH]n3c(=O)cc(C(C)C)nc3c2-c2ccccc2)cc1	A549 tox inconclusive, Nrf2 block 12µM
O=C(c1cscn1)N1CCC2(COc3ncccc3S(=O)(=O)N2)C1 (stereo not drawn)	none (no result: LDHA block, A549 tox, Nrf2 block, IDH1 R132H inh, Nrf2 ARE act)
CCOc1ccc(S(=O)(=O)Nc2cccc(Cl)c2)cc1	A549 tox inconclusive, 12-LOX inh inconclusive, Nrf2 block 13µM
CCOCCCNC(=O)c1ccc(C)c(C)c1	none (no result: A549 tox, Nrf2 block, IDH1 R132H inh, Nrf2 ARE act)
Fc1cccc(C[n+]2csc3ccccc32)c1	12-LOX inh 18µM
Cc1[nH]c2ccccc2c1C(=O)C(=O)Nc1ccc(Cl)c(Cl)c1	12-LOX inh inconclusive (no result: A549 tox, Nrf2 block, IDH1 R132H inh, Nrf2 ARE act)
COc1ccc(CNc2nc3c(c(=O)n(Cc4ccc(Br)cc4)c(=O)n3C)n2C)cc1	Nrf2 block 18µM
CC(CNC(=O)c1cc(COc2ccc3ncccc3c2)on1)c1ccccc1 (stereo not drawn)	12-LOX inh inconclusive, Nrf2 block 14.6µM
CC(C)(C)NC(=O)C12CC3CC(CC(Cl)(C3)C1)C2	none
CC(C)c1ccccc1NC(=O)CSc1ncnc2ccccc12	none (no result: A549 tox, Nrf2 block, IDH1 R132H inh, Nrf2 ARE act)
Cn1c(SCc2ccc(F)cc2)nc2ccc(C(=O)NCc3ccc(Cl)cc3)cc21	Nrf2 block 15µM
Cc1ccc(-n2nc3c([n+]2[O-])CCc2c-3no[n+]2[O-])cc1	A549 tox inconclusive, Nrf2 ARE act 2.2µM
COC(=O)c1cccc(NC(=O)Nc2ccc(Cl)cc2)c1	12-LOX inh inconclusive
CC(SC1=NS(=O)(=O)c2ccccc21)C(=O)O (stereo not drawn)	12-LOX inh 0.708µM (no result: IDH1 R132H inh, Nrf2 ARE act)
CC(=O)Nc1ccc(NC(=O)Nc2ccc(Cl)cc2)cc1	12-LOX inh inconclusive (no result: A549 tox, Nrf2 block, IDH1 R132H inh, Nrf2 ARE act)
Cn1cc(CN2CCCC(C(=O)Nc3cccc(-c4cc5ccccc5[nH]4)c3)C2)cn1 (stereo not drawn)	A549 tox inconclusive, Nrf2 block 23.1µM
CC(C)OCCCNC(=O)c1cccc(CS(C)(=O)=O)c1	12-LOX inh inconclusive (no result: A549 tox, Nrf2 block, IDH1 R132H inh, Nrf2 ARE act)
O=C(Cc1ccsc1-c1ccccc1)NO	12-LOX inh 16µM
CCCc1nc2ccc(C(=O)OC)cn2c1Cc1ccccc1	12-LOX inh inconclusive (no result: A549 tox, Nrf2 block, IDH1 R132H inh)
CCOc1ccc(-c2nc(Cn3nnc(C(=O)Nc4ccccc4F)c3N)c(C)o2)cc1	none (no result: A549 tox, Nrf2 block, IDH1 R132H inh, Nrf2 ARE act)
Cc1ccc(C)c(-c2cc3ccccn3c2)c1	12-LOX inh inconclusive (no result: A549 tox, Nrf2 block, IDH1 R132H inh, Nrf2 ARE act)
CCOc1ccc(NS(=O)(=O)c2ccc(C(=O)N3CCCC(C)C3)cc2)cc1 (stereo not drawn)	Nrf2 block 7.31µM
CC(C)(C)C(=O)/C=c1/[nH]c(=O)/c(=C/c2ccc(OC(F)F)cc2)s1	none (no result: A549 tox, Nrf2 block, IDH1 R132H inh, Nrf2 ARE act)
N#Cc1ccc(C(=O)NCCCC2CCCC2)cc1	none (no result: A549 tox, Nrf2 block, IDH1 R132H inh, Nrf2 ARE act)
O=C(COc1ccccc1)Nc1ccc([C@@H](O)[C@H]2COCC(=O)N2CCCc2ccccc2)cc1	none (no result: LDHA block, A549 tox, Nrf2 block, IDH1 R132H inh, Nrf2 ARE act)
NCc1ccc(-c2cccc(C(F)(F)F)c2)cc1	none (no result: LDHA block, A549 tox, Nrf2 block, IDH1 R132H inh, Nrf2 ARE act)
O=C(c1ccc(C#Cc2ccccc2)o1)N1CCN(c2ccccn2)CC1	A549 tox inconclusive, Nrf2 block 18.4µM
